T1: UNK ZnF1-6 (called full-length) (human, UniProt Q9C0B0 30-357)
T1 sequence: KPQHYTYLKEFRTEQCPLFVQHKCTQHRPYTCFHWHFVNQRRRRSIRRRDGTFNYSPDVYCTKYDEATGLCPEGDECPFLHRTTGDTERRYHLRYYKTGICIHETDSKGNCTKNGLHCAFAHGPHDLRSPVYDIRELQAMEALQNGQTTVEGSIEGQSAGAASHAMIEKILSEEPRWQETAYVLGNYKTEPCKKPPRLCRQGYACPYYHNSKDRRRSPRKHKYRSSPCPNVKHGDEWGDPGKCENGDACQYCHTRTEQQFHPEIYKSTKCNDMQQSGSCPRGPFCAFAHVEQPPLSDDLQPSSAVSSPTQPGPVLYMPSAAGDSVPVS

B1: chr4:150908776:150908877:-|CDS|ENSG00000198589|msi1|FALSE|bound_elsewhere (ssRNA)
RNA: GGGAGUUCUACAGUCCGACGAUCGUUGAUUUGUACUUAGAUUCUCUUUGUGGCAUACUAUUUAACUGUUUUUAAUUAAUUCUUAGGGUACAUUUAAAUUCAAAGCAGAAAGCGACCUUUUCCUUGCUGAGCAUCACAAACUUUCAACAGAGGAUUGAGCAUCA
B2: chr2:150470103:150470218:-|CDS|ENSG00000115963|unk|total|mutant (ssRNA)
RNA: GGGAGUUCUACAGUCCGACGAUCAUGGCCAAACAGAUUGGAGCAGCUACUUAUAUCGAAUGCUCAGCUUUACAGUCGGAAAACCGCGUCAGAGACAUUUUUCACGUUGCCACCUUGGCAUGUGUAAAUAAGACAAAUAAAAACCAACAGAGGAUUGAGCAUCA
B3: chr3:120396629:120396730:-|3pUTR|ENSG00000163430|msi1|FALSE|unique (ssRNA)
RNA: GGGAGUUCUACAGUCCGACGAUCGCCUUCAUUUCUAGGAGUGCUUUAAGAGAAACUGUAAAUGGUGCUCUGGGGCUGGAGGCUAGUAAGGAAACUGCAUCACGAUUGAAAGAGGAACAGACCCAAAUCUGAACCUCUUUUGAGCAACAGAGGAUUGAGCAUCA
B4: chr14:100883672:100883793:-|CDS|ENSG00000254656|unk|FALSE|unique (ssRNA)
RNA: GGGAGUUCUACAGUCCGACGAUCUCUAUUCCGGGUCCCUCAGCCGGAUUCCCUAGACAGUCUGAUUGUGCUCAUCCUGCAAAUAGAAGAGAAGCUGGCAGAGAGAAGAGCUAUGCUCAGGCUGCCCCCCGAGGCCCGCCCCCGCAACAGAGGAUUGAGCAUCA
B5: chr8:23842440:23842541:-|3pUTR|ENSG00000159167|msi1|total|mutant (ssRNA)
RNA: GGGAGUUCUACAGUCCGACGAUCCCAAUGCGACAAGCCGUUCAUGAGUAUUCCCCGCAAAUUUCUCUCUUUCUUCAGUUCAGCCGAUUUCCUUUUUUCUUUUCUUUUUUUUUUUUUUUUUUUUUGGCUGUGACCUCUUCAAACCAACAGAGGAUUGAGCAUCA
B6: ENSG00000103657:stop:overlap|stop_codon|ENSG00000103657|stop_codon|NA|stop_codon (ssRNA)
RNA: GGGAGUUCUACAGUCCGACGAUCAGUUUUCUGUUGCUUUGACCAAAGAUGGUCAUGUGUAUACCUUUGGUCAAGGUGGUGAGUAGUCACUAUGACCUCCUUUCAGUAUAGAUAAUUUUCCACUUCUCUUUCAUGUGCUUUAUUCAACAGAGGAUUGAGCAUCA
B7: chr8:23842440:23842541:-|3pUTR|ENSG00000159167|msi1|FALSE|unique (ssRNA)
RNA: B5 RNA with C37U, C38A, C54U, C55A, C83U, C84A

Residue numbers refer to the chain shown, from its start. Over roughly 5,800 sequences, “enrichment r” has its median near 0.68; the highest 2% begin near 11. Many of the other results were omitted from the sample, so the highest values are more common in it than they were.

In the assay the target is T1, UNK ZnF1-6 (called full-length). Briefly: nsRBNS (natural sequence RNA bind-n-seq); RBNS binding buffer (assumed for nsRBNS): 25 mM Tris pH 7.5, 150 mM KCl, 3 mM MgCl2, 0.01% Triton X-100, 500 ug/ml BSA, 20 U/ml SUPERase-In, 4 C; UNK is unkempt and MSI1 is Musashi-1; names of the RNAs are library labels; protein concentration not given here; high values mean tight binding.
Turning to B1, the binding signal came out at 3.69 enrichment R.
B2 yielded a binding signal of 0.384 enrichment R.
B3 had a binding signal of 0.489 enrichment R.
In turn, B4 came in with a binding signal of 0.977 enrichment R.
As for B5, the binding signal came out at 3.66 enrichment R.
The result for B6 reads 0.846 enrichment R; that for B7, 28.9 enrichment R.
